One may read the AC50 as the concentration giving half of the maximal activity seen.

“And” between values parts separate entries of the source, which are not always exact repeats. Identical values can stand only once. More than one record can exist for a structure, and the calls need not agree. The source made the active and inactive calls. How the source made its calls: active means hit-call score of the fitted dose curve at least 0.9, where 1 is the maximum; inactive means score below 0.9.

Read-out in this experiment: Heat shock 70 kDa protein 1 (HSPA1A), gene 3303
Put plainly: LTEA_HepaRG_HSPA1A: Life Technologies and Expression Analysis (LTEA) Assay for Heat shock 70 kDa protein 1 (HSPA1A) using HepaRG (AID 2283502). Conditions: mRNA level, 48 h; actives raise or lower the signal. The procedure: LTEA_HepaRG is a cell based, multiplexed-readout assay that uses HepaRG, a human liver cell line, with measurements taken at 48 hours after chemical dosing on a 96-well plate.LTEA_HepaRG_HSPA1A is one of 102 assay component(s) measured in the LTEA HepaRG cell culture assay. It is a marker of Oxidative Stress.Data from the assay component LTEA_HepaRG_HSPA1A was analyzed into 1 endpoint. This assay endpoint, LTEA_HepaRG_HSPA1A, was analyzed with bidirectional fitting relative to DMSO as the negative control and baseline of activity. Using a type of inducible reporter, measures of mRNA induction for gain or loss-of-signal activity can be used to understand regulation of transcription factor activity. To generalize the intended target to other relatable targets, this assay endpoint is annotated to the dna binding intended target family, where the subfamily is heat shock protein.
A total of 1060 chemcials from the ToxCast library were tested in eight-point concentration-response experiments. Cell culture and cytotoxicity assays were conducted at Thermo Fisher Scientific's Custom Services facility (Madison, WI). A single lot of human HepaRG cells (Thermo Fisher Scientific, Frederick, MD) was used for the cell culture experiments. 96-well format collagen type I coated plates of human HepaRG cells were prepared using established methods. Briefly, cryopreserved HepaRG cells were thawed, plated at a density of approximately 100,000 cells/well in HepaRG Thaw, Plate, and General Purpose media (HPRG770, Thermo Fisher Scientific), and incubated for 48 hours. 0.5% DMSO was selected as vehicle control to balance the requisite need of DMSO in HepaRG cultures to maintain differentiation (for example, baseline metabolism, proportions of hepatocytes vs. cholangiocytes), while enabling further hepatic receptor pathway activation (for example, PXR and CAR) in response to chemical exposure. 48 hours after plating, the culture medium was replaced with HepaRG Serum-Free Incudtion Media. Cells were exposed to each test chemical in duplicate and maintained in CO2 incubators for another 48 hours. Chemical plates were thawed to room temperature and 200x concentrations of treatment groups were prepared. 8-point conentration-reponse curves were made with the highest exposure at 100 uM, followed by half-log dilutions, all in 0.5% DMSO. Each test plate contained variouse controls, induction positive controls (1mM phenobarbital), cytotoxicity positive controls ([…] aflatoxin B1), vehicle controls (0.5% DMSO), and total lysis controls (0.5% DMSO). Cell morphology images were taken using an Essen IncuCyte FLR automated microscope, with six 96-well plates imaged in about 24 minutes. Images were captured and exported and JPEG files. Spent culture media was transfered to black-well plates for the LDH assay, and remaining media was sorted at -80 C for later use. Cells were treated with RLT buffer and frozen until shipped for gene expression analysis. Total RNA was isolated from the cell suspension in 75 uL of Buffer RLT (Qiagen, Germantown, MD 20874) by Quintiles/Expression Analysis (Durham, NC) using a custom isolation procedure. Total RNA from each plate well was transferred to a preamplification plate. Fluidigm's 96.96 Dynamic ArrayTM (Fluidigm, Amsterdam, the Netherlands) technology was used for gene expression analyses by quantitative reverse transcription polymerase chain reaction (qRT-PCR, performed by Quintiles/Expression Analysis, Durham, NC)89. Standard TaqManTM Assays (Applied Biosystems/ThermoFisher Scientific, Foster City, CA) were used to assess the expression of 93 genes selected based on their selectivity and sensitivity to important hepatic receptors known to be modulated by environmental chemicals; importance in human hepatocyte functionality; and hepatotoxicity. […]
In the case of `Cc1cc(Cl)ccc1OCC(=O)O`, the call was inactive.

For the compound `CCCCC(CC)COC(=O)c1ccccc1C(=O)OCC(CC)CCCC` (stereo not given), the compound was classed as inactive.

Consider `COc1nc(NC(C)C)nc(NC(C)C)n1`, for which the call was inactive.

Take `COP(=S)(OC)Oc1nc(Cl)c(Cl)cc1Cl`: the outcome was inactive.

Turning to `N#CC(CCc1ccc(Cl)cc1)(Cn1cncn1)c1ccccc1` (stereo not given), the AC50 was 79.5 µM (active).

As to `C=CCC1=C(C)C(OC(=O)C2C(C=C(C)C)C2(C)C)CC1=O` (stereo not given), the compound was classed as inactive.

For the compound `CO/C=C(/C(=O)OC)c1ccccc1Oc1cc(Oc2ccccc2C#N)ncn1`, the result was inactive and the AC50 was 83.4 µM (active).

For `CN(C)C(=S)SSC(=S)N(C)C`, the call was inactive.

Regarding `CC(C)Oc1cc(-n2nc(C(C)(C)C)oc2=O)c(Cl)cc1Cl`, the outcome was inactive.

`O=C(O)c1nc(Cl)ccc1Cl`: the outcome was inactive.

In the case of `CC(Oc1ccc(Cl)cc1Cl)C(=O)O` (stereo not given), the call was inactive.

For the compound `COc1cnc(OC)n2nc(NS(=O)(=O)c3c(OCC(F)F)cccc3C(F)(F)F)nc12`, the AC50 was 50 µM (active).

As for `OC(c1ccc(Cl)cc1)(c1cncnc1)c1ccccc1Cl` (stereo not given), the call was inactive.

As to `COC(=O)c1ccccc1C(=O)OC`, the compound was called inactive.

For the compound `CCON=C(CC)C1=C(O)CC(c2c(C)cc(C)cc2C)CC1=O` (stereo not given), the compound was classed as inactive.

On to `COC(=O)C(C)Oc1ccc(Oc2ccc(Cl)cc2Cl)cc1` (stereo not given), for which the compound was classed as inactive.

For `O=C(O)COc1nc(Cl)c(Cl)cc1Cl`, the outcome was inactive.

`CC(C)(C)c1ccc(CSc2cnn(C(C)(C)C)c(=O)c2Cl)cc1`: the call was inactive.

For `O=C(Nc1ccccc1)Nc1ccnc(Cl)c1`, the AC50 was 84.2 µM (active).

`CCOC(=O)CC(SP(=S)(OC)OC)C(=O)OCC` (stereo not given): the compound was classed as inactive.

With `CCc1nn(C)c(C(=O)NCc2ccc(C(C)(C)C)cc2)c1Cl`, the concentration at half-maximal activity (AC50) is 9.92 µM (active).

With `C=CCC1=C(C)[C@@H](OC(=O)[C@@H]2[C@@H](C=C(C)C)C2(C)C)CC1=O`, the outcome was inactive.

For the compound `CNC(=O)ON=CC(C)(C)SC`, the outcome was inactive.

With `CNC(=S)S`, the compound was called inactive.

Take `CC(C)C1(C)N=C(c2nc3ccccc3cc2C(=O)O)NC1=O` (stereo not given): the compound was classed as inactive.

As to `COP(N)(=O)SC` (stereo not given), the outcome was inactive.

Regarding `CCNc1nc(Cl)nc(NCC)n1`, the result was inactive.

For the compound `C=CC1(C)OC(=O)N(c2cc(Cl)cc(Cl)c2)C1=O` (stereo not given), the outcome was inactive.

Regarding `CCCN(CCC)c1c([N+](=O)[O-])cc(S(N)(=O)=O)cc1[N+](=O)[O-]`, the AC50 was 70.7 µM (active) and 75.6 µM (active) and 50 µM (active).

Consider `COC(=O)C=C(C)OP(=O)(OC)OC`, for which the outcome was inactive.

Consider `N#Cc1cc(Br)c(O)c(Br)c1`, for which the AC50 was 10.6 µM (active).

In the case of `CCOP(=S)(OCC)SCn1c(=O)oc2cc(Cl)ccc21`, the call was inactive.

In the case of `CC1COC(Cn2cncn2)(c2ccc(Oc3ccc(Cl)cc3)cc2Cl)O1` (stereo not given), the AC50 was 87.2 µM (active).

Turning to `CCCC1COC(Cn2cncn2)(c2ccc(Cl)cc2Cl)O1` (stereo not given), the AC50 is 90.5 µM (active).

In the case of `Cc1ccc(-c2c(Cl)nc(C#N)n2S(=O)(=O)N(C)C)cc1`, the outcome was inactive.

For the compound `COC(=O)N(OC)c1ccccc1COc1ccn(-c2ccc(Cl)cc2)n1`, the AC50 was 12 µM (active).

As for `CON(C)C(=O)Nc1ccc(Cl)c(Cl)c1`, the call was inactive.

Take `COc1ccc(C(c2ccc(OC)cc2)C(Cl)(Cl)Cl)cc1`: the AC50 is 29.8 µM (active).

In the case of `CC1=C(C(=O)Nc2ccccc2)SCCO1`, the call was inactive.
